Assay outcomes deposited in PubChem by National Center for Advancing Translational Sciences (NCATS).
IMPase cell inh: IMPase inhibition in cells. CHO-M1 cells, IP1 accumulation, HTRF TR-FRET ratio. inhibition (IP1 accumulation), % at 46.1 µM. 120,000 tested, under 10 active. AID 901; active = well fitted curve in the direction sought with a large enough effect in the signal ratio, not every such curve was filed as active; inconclusive = small, poorly fitted or top-dose-only effect, or a change in a side signal; inactive = no such curve, though single readings can be large or run the other way; the % refers to the signal ratio;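 note: cells stimulated with carbachol in lithium chloride buffer; plate controls were DMSO basal wells for no effect and reference inhibitor wells for full effect; higher means more IMPase inhibition seen as more IP1 and lower FRET ratio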
Target sequence (P97697 whole entry, looked up): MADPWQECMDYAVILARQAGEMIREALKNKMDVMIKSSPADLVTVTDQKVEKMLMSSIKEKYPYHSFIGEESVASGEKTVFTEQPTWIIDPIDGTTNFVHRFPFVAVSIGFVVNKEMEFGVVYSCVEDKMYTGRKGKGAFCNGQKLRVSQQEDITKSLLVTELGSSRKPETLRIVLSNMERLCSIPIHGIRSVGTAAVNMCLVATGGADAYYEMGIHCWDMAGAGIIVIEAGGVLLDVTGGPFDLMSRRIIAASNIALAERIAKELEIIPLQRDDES
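Measured: the HTRF emission ratio (665/620 nm) plus the 620 nm donor channel, each fitted to the Hill equation to give AC50. Cells were CHO-M1 given compounds up to 46 uM and a 30 min carbachol stimulation at 37C.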
ALDH1A1 block: blocks purified human ALDH1A1 activity; Purified ALDH1A1, NADH fluorescence, propionaldehyde substrate; actives 7.3% (n = 220,000); Potency, µM (titrated, usually from 75.3 µM), inactives show top-dose activity, negative = inhibition, actives largely listed as inhibitors; P00352;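 note: potency is the fitted concentration of half-maximal effect; plate controls were no enzyme wells and a reference inhibitor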
PNC inhibitor: blocks assembly of the perinucleolar compartment | AID 2417 | activity change (PNC), negative = inhibition, % at 10 µM | actives 3.1% (n = 140,000) | PC3M PTB-GFP, PNC prevalence imaging, 16 h; active compounds read low;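 active = readout at or below -70, meaning at least 70% loss of cells showing the perinucleolar compartment, a nuclear body marking cancer cells; inconclusive = readout between -30 and a set limit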;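 note: plate controls were DMSO wells for no effect and camptothecin positive control wells for full effect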
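Read-out is percentage of cells bearing a perinucleolar compartment, from automated 20x imaging of fixed, Hoechst-stained PC3M PTB-GFP cells. Cells were seeded 4 h, then exposed 16 h to compound (23 nl of library stock) in duplicate plates.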
HPGD block: inhibitors of human 15-hydroxyprostaglandin dehydrogenase (HPGD) | P15428 | purified HPGD, NADH fluorescence kinetic, PGE2 substrate | Potency, µM, without a hit: top-dose activity change, negative = inhibition, actives largely listed as inhibitors | actives 4.3% (n = 150,000); note: potency is the fitted concentration of half-maximal effect
Target sequence (P15428 whole entry, looked up): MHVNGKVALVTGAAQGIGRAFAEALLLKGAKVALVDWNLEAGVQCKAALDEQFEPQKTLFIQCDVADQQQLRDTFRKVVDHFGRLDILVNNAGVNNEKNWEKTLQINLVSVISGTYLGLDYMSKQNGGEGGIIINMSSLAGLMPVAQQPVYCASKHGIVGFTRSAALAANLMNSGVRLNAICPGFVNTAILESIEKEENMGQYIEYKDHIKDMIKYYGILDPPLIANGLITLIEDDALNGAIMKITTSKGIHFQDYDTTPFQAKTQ
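20 nM HPGD preincubated 15 min at room temperature with compound in 50 mM Tris-HCl pH 8, 0.01% Tween 20. Started with 1 mM NAD+ and 30 uM prostaglandin E2; NADH fluorescence (360/450 nm) read 5 times over 30-s intervals, last minus first.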
IMPase Li cell: IMPase inhibition in cells with lithium potentiation | actives 0.35% (n = 210,000) | AID 1457 | Potency, µM (highest dose often 59.4 µM), inactives show at the top dose activity, negative = IMPase inhibition, hits mostly inhibitors | CHO-M1 cells, IP1 TR-FRET (IP-One), carbachol + lithium; active = well fitted inhibition curve with a large enough effect; inconclusive = small, poorly fitted or top-dose-only effect; inactive = no such curve, though single readings can be large or run the other way;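 note: IP1 builds up when IMPase is blocked and the TR-FRET signal falls; potency is the fitted concentration of half-maximal effect; plate controls were basal vehicle for no effect and high inhibitor control for full effect; nearly all actives have a fitted effect of over 50% in size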
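CHO cells stably expressing M1 receptor (2000/well, cultured 16–30 h) treated 30 min at 37C with compound plus low lithium. Cytosolic IP1 by TR-FRET (665/620 ratio and 620 channel) after 10 min lysis; AC50 by Hill fit.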
* = called active by the depositor; u = inconclusive; x = no result given; [ ] = remark or other dose. Sampled rows, rich in hits. Any-hit rate of the full collection: about 11%. Unless noted, calls come from the whole dose curve; as a rule, active = well fitted inhibition curve with a large enough effect (not every such curve was filed as active); inconclusive = small, poorly fitted or top-dose-only effect, or another doubt; inactive = no such curve, though single readings can be large or run the other way. Unless noted, % is set by controls: 0 for no effect and ±100 for the full control effect.

SMILES	IMPase cell inh	ALDH1A1 block	PNC inhibitor	HPGD block	IMPase Li cell
O=C(NC(NC1CCS(=O)(=O)C1)C(=O)c1cccs1)c1ccccc1 (configuration not stated)	2	-5%	-21	-11%	19%[38.3 µM]
CC(C)(C)C(=O)NC(=S)Nc1ccc(F)cc1	x	22µM*	21	-13%	-6%
CCOC(=O)COc1ccc(C(=O)NC2CCCCC2)cc1	11	-5%	u	-21%	28%[38.3 µM]
CCCN1C(=O)SC(CC(=O)Nc2ccc(C)cc2)C1=O (configuration not stated)	10	22µM*	-100*	-16%	4%
O=C(N/N=C/c1sc(=O)n(-c2ccccc2)c1Cl)c1ccncc1	x	10µM*	52	-22%	-23%
S=c1[nH]nc(CCc2ccccc2)n1-c1ccc(Cl)cc1	x	u	x	x	17%
Cc1nc2cc(N)ccc2n1C1CCCCC1	x	u	x	x	22%
COc1ccc(C(=O)Nn2c(C)nnc2-n2nc(C)cc2C)cc1OC	13	-2%	-6	1%	0%
Nn1cnn(Cc2ccccc2)c1=S	12	25µM*	29	20µM*	1%
COc1ccccc1N1CC(O)=C(c2nc3ccccc3c(=O)[nH]2)C1=N	-5	u	-13	u	16%[38.3 µM]
Cc1ccc(CN2CCN(/N=C\C=C\c3ccccc3)CC2)cc1	x	-5%	x	x	12%
Clc1cccc(OCCN2CCNCC2)c1	x	18µM*	48	-2%	1%
CC1CN(C(=O)COC(=O)c2ccc(N)c([N+](=O)[O-])c2)CC(C)O1 (configuration not stated)	9	u	u	28µM*	4%
O=C(COC(=O)C1CCN(S(=O)(=O)c2cccs2)CC1)c1ccc2c(c1)OCCO2	-6	2%	28	-1%	-3%[38.3 µM]
CN(C)CCNC(=O)c1ccc(-c2nn(C)c(=O)c3ccccc23)cc1	-7	-12%	u	20µM*	25%[38.3 µM]
COC(=O)Cc1c(C)c2ccc(OCC(C)=O)c(C)c2oc1=O	8	u	-26	u	10%[38.3 µM]
CCOc1nc(OCC)nc(N2CCC(C)CC2)n1	7	10µM*	38	-3%	31%[38.3 µM]
Fc1cc(F)c(C2SCCN2C(=S)Nc2cccc(C(F)(F)F)c2)c(F)c1 (configuration not stated)	x	14µM*	x	x	x
COc1ccc(S(=O)(=O)Nc2cc(Cl)ccc2OC)cc1	2	4%	u	-18%	-5%[38.3 µM]
COc1ccc(Cn2nnnc2CN(Cc2cc3cccc(C)c3[nH]c2=O)C2CCCC2)cc1	1	u	28	-16%	11%[38.3 µM]
COc1ccc(/C=C(\C#N)c2n[nH]c(Cn3cncn3)n2)cc1	x	-2%	x	x	4%
C/C(=N/O)c1ccc2cc(Br)c3ccccc3c2c1	x	-9%[13.5 µM]	x	-3%	-2%
CCOc1ccccc1C(=O)NC1CCN(Cc2nnnn2C2CCCC2)CC1	2	28µM*	u	-7%	-2%[38.3 µM]
Cc1ccc(NC(=O)CN2C(=O)N/C(=C/c3ccc(N4CCOCC4)cc3)C2=O)cc1	-9	u	u	-13%	12%
O=c1c(/C=N/O)c(Nc2ccccc2)nc2ccccn12	4	u	10	0.56µM*	13%[38.3 µM]
SMILES	IMPase cell inh	ALDH1A1 block	PNC inhibitor	HPGD block	IMPase Li cell
CC1(C)CC(=O)C2=C(C1)OC(N)=C(C#N)C21C(=O)N(Cc2ccccc2Cl)c2ccccc21 (configuration not stated)	-8	2.8µM*	-17	-2%	12%[38.3 µM]
Cc1ccc(S(=O)(=O)CC(N)=O)cc1	11	16%	19	0%	22%[38.3 µM]
CCOC(=O)c1cc(-c2cc3ccccc3o2)n[nH]1	-1	-4%	-12	-9%	14%[38.3 µM]
CN(C)c1ccc(NC(=S)c2ccccn2)cc1	x	u	38	25µM*	0%
Cc1ccc(C)c(NC(=S)NNC(=O)c2csc(C)c2C)c1	x	-9%	u	-6%	0%
C=CC[C@@H]1[C@H](O)CC[C@@]2(C)[C@H]1CC[C@@H]1[C@@H]2CC[C@]2(C)C([C@H](C)CCCC(C)C)CC[C@@H]12 (some centres not stated)	x	9%	x	x	4%
O=C(Oc1ccc2ccccc2c1Br)N1CCCCCC1	1	-3%	u	32µM*	-11%[38.3 µM]
CCOC(=O)c1c(NC(C)=O)sc2c1CCCNC2=O	1	13µM*	-17	x	x
O=C(CCS(=O)(=O)c1cccc2nonc12)N1CCOCC1	8	u	-7	1%	10%[38.3 µM]
Cn1c(SCC(=O)Nc2ccc3cn[nH]c3c2)nnc1-c1cnccn1	-6	1%	-100*	-9%	-6%[38.3 µM]
Cn1cccc1C(=O)N1CCC2(CC1)CN(c1ccccn1)C2	x	u	x	u	12%
Cn1c(SCC(=O)Nc2ccc3nc(SCC(=O)NC4CC4)sc3c2)nnc1-c1ccccc1	2	10µM*	u	3.5µM*	6%
Cc1ccc(CCC(=O)Nc2ccc(S(N)(=O)=O)cc2)o1	9	14µM*	12	-25%	23%[38.3 µM]
Cc1c(C(=O)O)cccc1-c1ccc(/C=N/Nc2ccc(Br)cc2)o1	x	u	2	u	2%
COCCNc1cc(-c2ccccc2C(F)(F)F)ncn1	x	-4%	x	-12%	1%
C=C(C)C(=O)/C=C/CCC/C=C/C(=O)OCC	x	25µM*	x	-6%	33%
CCOC(=O)c1c(/N=C/C2=C(O)CC(C)(C)CC2=O)sc(C(C)=O)c1C	x	u	x	x	6%
Cc1ccc(NC(=S)NNC(=O)CSc2nc3ccccc3c(=O)n2-c2ccc(C)cc2)cc1	x	u	-3	-24%	8%
N#Cc1cccc(NC(=O)Cn2c3[n+](c4ccc(C(F)(F)F)cc42)CCCCC3)c1	x	-6%	u	-9%	3%
COc1ccc(-c2csc(NC(=O)CN3C(=O)CCC3=O)n2)cc1OC	-9	1%	44	28µM*	7%
C=CCSc1nc2c(c(=O)[nH]c(=O)n2C)n1CC	-1	14µM*	u	14µM*	4%[38.3 µM]
CC1(C)CC(=O)C2=C(C1)OC(N)=C(C#N)C2c1ccsc1 (configuration not stated)	-1	25µM*	u	-10%	9%
CCOc1ccccc1NC(=O)c1c(NC(=O)Cc2ccc(OC)cc2)sc2c1CCC2	-14	x	x	x	x
COC(C)(C)CCCC(C)C/C=C/C(C)=C/C(=O)O (configuration not stated)	x	11%	x	-2%	-4%
COC(=O)c1ccc(C(NC(=O)c2ccccc2)[C@]2(C)C[C@H]2C2CCCCC2)cc1 (some centres not stated)	x	1.3µM*	x	-8%	5%
CCCCNc1nc(C)nc2c1nc(C)n2CCC	x	3%	x	-8%	6%
